Test results from PubChem BioAssay (Tox21).
Results filed as inconclusive are left out. The source made the active and inactive calls. Unless noted, calls come from the whole dose curve.

Tests used:
[1] = qHTS assay to identify small molecule antagonists of the estrogen related receptor signaling pathway with the pleiotropic PPARgamma coactivator (PGC) from Tox21 10K library - cell viability counter screen (AID 1224840; active = well fitted cell-killing curve with a large enough effect in the repeat runs, not every such curve was filed as active; note: nearly all actives have a fitted effect of over 40% in size)
How it was run: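 Cell viability is measured by CellTiter-Fluor fluorescence in PGC/ERR cells that receive compounds after a 6-hour attachment period and are then incubated 17.5 hours at 37 C.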

[2] = qHTS assay to identify small molecule antagonists of the estrogen related receptor signaling pathway with the pleiotropic PPARgamma coactivator (PGC) from Tox21 10K library (AID 1224841; call rule not given here; note: series mostly up to about 92 µM; actives are mostly falling curves and most rising ones were filed inactive; nearly all actives have a fitted effect of over 50% in size)
How it was run: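 Cells stably carrying the PGC/ERR reporter, seeded at 2,000 per well, received pin-transferred compounds 6 h post-plating. Exposure lasted 18 h at 37 C. Signal: One-Glo luminescence.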

[3] = qHTS assay to identify small molecule agonists of the estrogen related receptor signaling pathway with the pleiotropic PPARgamma coactivator (PGC) from Tox21 10K library (AID 1224842; active = well fitted curve in the direction sought with a large enough effect in the repeat runs; an effect the other way counts as inactive or inconclusive; note: nearly all actives have a fitted effect of over 15% in size)
How it was run: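 PGC/ERR reporter cell line, 2,000 cells per well, incubated 6 h at 37 C before 23 nL compound in DMSO was added. After 18 h at 37 C, One-Glo luminescence read following 30 min at room temperature.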

[4] = target: Thyrotropin receptor (Homo sapiens) (UniProt P16473); assay: qHTS assay to identify small molecule agonists of the thyroid stimulating hormone receptor (TSHR) signaling pathway (AID 1224843); note: nearly all actives have a fitted effect of over 45% in size
How it was run: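 HEK293/TSHR, 800 cells/well; cpd 30 min RT; add cAMP-d2 + anti-cAMP-cryptate, 1 h RT; fluorescence read on plate reader. 15-pt titration, n=3.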

[5] = qHTS assay to identify small molecule agonists of H2AX (AID 1224845; active = well fitted activation curve with a large enough effect in the signal ratio in the repeat runs, not every such curve was filed as active; the % refers to the signal ratio)
How it was run: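 Wild-type CHO-K1 cells, plated overnight, exposed 3hr at 37C to 15 concentrations (0.76% DMSO final). Lysed, then HTRF anti-pH2AX (S139) cryptate and anti-H2AX-d2 antibodies, 24 hr room temperature; 665/620 nm emission read.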

[6] = qHTS assay to identify small molecule agonists of the hypoxia (HIF-1) signaling pathway (AID 1224846; active = well fitted activation curve with a large enough effect in the signal ratio in the repeat runs, not every such curve was filed as active; the % refers to the signal ratio)
How it was run: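 Agonist mode reporter screen. ME-180 cells stably expressing bla under HRE control received test compounds in DMSO for 17 hrs (37C, 5% CO2), and beta-lactamase activity was then detected with the CCF4-AM FRET substrate.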

[7] = qHTS assay to identify small molecule agonists of H2AX - cell viability counter screen (AID 1224847); note: top concentration of the series differs between compounds; nearly all actives have a fitted effect of over 30% in size
How it was run: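 Wild-type CHO-K1 cells (10% FBS medium) were plated overnight at 37C, exposed to compounds at 15 concentrations for 3 hr at 37C (0.76% DMSO final), and viability was read as CellTiter-Glo luminescence after 30 min at room temperature.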

[8] = qHTS assay to identify small molecule antagonists of the estrogen related receptor (ERR) signaling pathway from Tox21 library (AID 1224848; active = well fitted curve in the direction sought with a large enough effect in the repeat runs; an effect the other way counts as inactive or inconclusive; note: nearly all actives have a fitted effect of over 50% in size; note: potency is the fitted concentration of half-maximal effect)
How it was run: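 Compounds dissolved in DMSO are pin-transferred onto ERR reporter cells (2,000 per well) that have settled for 6 h at 37 C. Plates then incubate 18 h at 37 C before ONE-Glo luciferase reagent and a luminescence read 30 min later.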

[9] = qHTS assay to identify small molecule agonists of the hypoxia (HIF-1) signaling pathway - cell viability counter screen (AID 1224844); note: nearly all actives have a fitted effect of over 50% in size
How it was run: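 Viability counter screen: HRE-bla ME-180 cells plated 5 hrs before compound addition, treated 17 hrs at 37C and 5% CO2, then CellTiter-Glo added after the FRET reporter read; luminescence after 30 min.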
% is set by controls: 0 for no effect and ±100 for the full control effect.

Chain of Thyrotropin receptor (Homo sapiens) (P16473 whole entry, looked up): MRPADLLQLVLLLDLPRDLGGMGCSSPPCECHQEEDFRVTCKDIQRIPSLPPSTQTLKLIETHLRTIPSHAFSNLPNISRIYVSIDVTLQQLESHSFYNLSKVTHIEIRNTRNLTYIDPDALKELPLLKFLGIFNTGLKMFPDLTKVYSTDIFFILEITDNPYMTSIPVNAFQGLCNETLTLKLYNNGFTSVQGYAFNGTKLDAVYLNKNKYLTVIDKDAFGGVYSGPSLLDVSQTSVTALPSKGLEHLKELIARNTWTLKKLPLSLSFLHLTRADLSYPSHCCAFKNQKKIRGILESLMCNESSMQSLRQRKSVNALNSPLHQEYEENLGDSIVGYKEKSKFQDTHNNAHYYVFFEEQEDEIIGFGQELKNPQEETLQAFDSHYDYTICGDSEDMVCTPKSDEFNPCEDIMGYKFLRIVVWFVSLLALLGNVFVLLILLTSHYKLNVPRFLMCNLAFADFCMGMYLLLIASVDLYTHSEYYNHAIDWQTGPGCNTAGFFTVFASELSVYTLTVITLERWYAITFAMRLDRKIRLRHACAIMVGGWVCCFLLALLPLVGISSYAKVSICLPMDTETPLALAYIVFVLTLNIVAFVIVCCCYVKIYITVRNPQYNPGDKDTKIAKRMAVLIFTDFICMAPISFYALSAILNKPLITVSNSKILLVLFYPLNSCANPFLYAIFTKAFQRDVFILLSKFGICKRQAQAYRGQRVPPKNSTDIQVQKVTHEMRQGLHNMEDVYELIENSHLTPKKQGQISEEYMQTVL

CC(C)C(=O)c1ccccc1
inactive: outcome [1] | Potency [2] | outcome [3] | outcome [4] | outcome [5] | outcome [6] | Potency [7] | Potency [8]

CCCOCCOCCOCCO
inactive: outcome [1] | Potency [2] | outcome [3] | outcome [9] | outcome [5] | outcome [6] | Potency [7] | Potency [8]

CC(Cl)COP(=O)(OCC(C)Cl)OCC(C)Cl (stereo not given)
inactive: outcome [1] | Potency [2] | outcome [3] | outcome [4] | outcome [9] | outcome [5] | outcome [6] | Potency [7] | Potency [8]

CCCCCCCCCCC
inactive: outcome [1] | Potency [2] | outcome [3] | outcome [4] | outcome [9] | outcome [5] | Potency [7] | Potency [8]

CCC(C)(C)C1CCC(=O)CC1
inactive: outcome [1] | Potency [2] | outcome [3] | outcome [4] | outcome [9] | outcome [5] | outcome [6] | Potency [7] | Potency [8]

CCCCCN(CCCOC)C(=O)C(CCC(=O)O)NC(=O)c1ccc(Cl)c(Cl)c1 (stereo not given)
inactive: outcome [1] | Potency [2] | outcome [3] | outcome [9] | outcome [5] | outcome [6] | Potency [7] | Potency [8]

CCNC(=O)NCCCOc1cccc(CN2CCCCC2)c1
inactive: outcome [1] | Potency [2] | outcome [3] | outcome [9] | outcome [5] | outcome [6] | Potency [7] | Potency [8]

C1=CCC(c2ccccc2)CC1 (stereo not given)
inactive: outcome [1] | outcome [3] | outcome [4] | outcome [5] | outcome [6] | Potency [7] | Potency [8]

NC(=O)C1(N2CCCCC2)CCN(CCCC(=O)c2ccc(F)cc2)CC1
inactive: outcome [1] | Potency [2] | outcome [3] | outcome [4] | outcome [9] | outcome [5] | outcome [6] | Potency [7] | Potency [8]

COc1cccc2sc(N)nc12
inactive: outcome [1] | Potency [2] | outcome [3] | outcome [4] | outcome [5] | outcome [6] | Potency [7] | Potency [8]

Cc1ccccc1C
inactive: outcome [1] | Potency [2] | outcome [3] | outcome [9] | outcome [5] | outcome [6] | Potency [7] | Potency [8]

O=C(O)CCNC(=O)c1ccccc1
inactive: outcome [1] | Potency [2] | outcome [3] | outcome [4] | outcome [9] | outcome [5] | Potency [7] | Potency [8]

CC(C)CCC(=O)CCC(C)C
inactive: outcome [1] | Potency [2] | outcome [3] | outcome [4] | outcome [9] | outcome [5] | outcome [6] | Potency [7] | Potency [8]

CC(C)SCc1ccco1
inactive: outcome [1] | Potency [2] | outcome [3] | outcome [5] | outcome [6] | Potency [7] | Potency [8]

C=C(C)C(=O)OCCCCCCOC(=O)C(=C)C
inactive: outcome [1] | Potency [2] | outcome [3] | outcome [5] | outcome [6] | Potency [8]

Cc1ccccc1OCC1CO1 (stereo not given)
inactive: outcome [1] | Potency [2] | outcome [3] | outcome [9] | outcome [5] | outcome [6] | Potency [7] | Potency [8]

CCCCCCCCCCCCCCCCI
inactive: viability change, negative = cytotoxic [1] -0.222% [at 19 µM] | activity, negative = inhibition [2] -7.26% [at 19 µM] | activation [3] -1.58% [at 19 µM] | activation [4] -19.7% [at 19 µM] | activation (H2AX phosphorylation) [5] 0.0964% [at 31.6 µM] | activation [6] 0.543% [at 15.8 µM] | activity change, negative = cytotoxicity [7] -0.0372% [at 31.6 µM] | activity, negative = inhibition [8] 4.33% [at 19 µM]

CC(C)COC(=O)COc1ccc(Cl)cc1Cl
inactive: outcome [1] | Potency [2] | outcome [3] | outcome [9] | outcome [5] | outcome [6] | Potency [7] | Potency [8]

CCCCOC(=O)C(C)OC(=O)CCC (stereo not given)
inactive: outcome [1] | Potency [2] | outcome [3] | outcome [4] | outcome [9] | outcome [5] | outcome [6] | Potency [7] | Potency [8]

CCCCCCCCCCCCCCCC(=O)NCCO
inactive: outcome [1] | Potency [2] | outcome [3] | outcome [4] | outcome [9] | outcome [5] | Potency [7] | Potency [8]

Cc1nc(C)nc(N2C[C@@H](C)N(c3ccnc([C@@H](C)O)n3)[C@@H](C)C2)n1
active: Potency [8] 13.3 µM
inactive: outcome [1] | outcome [3] | outcome [4] | outcome [9] | outcome [5] | outcome [6] | Potency [7]

CCC1COC(=O)O1 (stereo not given)
inactive: outcome [1] | Potency [2] | outcome [3] | outcome [4] | outcome [5] | outcome [6] | Potency [7] | Potency [8]

Cc1c(C(C)C)c(=O)n(-c2ccccc2)n1C
inactive: outcome [1] | outcome [3] | outcome [9] | outcome [6] | Potency [7] | Potency [8]

Cc1oc(=O)oc1CN1CCN(c2cc3c(cc2F)c(=O)c(C(=O)O)c2n3C(C)S2)CC1 (stereo not given)
inactive: outcome [1] | outcome [4] | outcome [9] | outcome [5] | outcome [6] | Potency [7]

CC(C)=CC(C)(C)C
inactive: outcome [1] | outcome [4] | outcome [9] | outcome [5] | outcome [6] | Potency [7]

C=C[Si](C)(C)O[Si](C)(C)C=C
inactive: outcome [1] | outcome [4] | outcome [9] | outcome [5] | outcome [6] | Potency [7]

NC(Cc1c[nH]c2ccccc12)C(=O)O (stereo not given)
inactive: outcome [1] | outcome [4] | outcome [9] | outcome [5] | outcome [6] | Potency [7]

COc1ccc(OC)c(NC(=O)CC(C)=O)c1
inactive: outcome [1] | outcome [4] | outcome [9] | outcome [5] | outcome [6] | Potency [7]

CO/N=C(/C(=O)N[C@@H]1C(=O)N2C(C(=O)O)=C(Cn3nnc(C)n3)CS[C@H]12)c1csc(N)n1
inactive: outcome [1] | outcome [4] | outcome [9] | outcome [5] | outcome [6] | Potency [7]

CCCCC(=O)N(C)C
inactive: outcome [1] | outcome [4] | outcome [9] | outcome [5] | outcome [6] | Potency [7]
